From PubChem BioAssay (NCI)
Compounds without any hit were thinned out: in the full panel of roughly 83,000, 20% have a hit.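 Method: cells in 96-well plates; compound added at one concentration; 48 h incubation; percent growth measured; values under 10 scored active.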 Unmarked numbers belong to inactive results. The source made the active and inactive calls.

What was measured:
Experiment in all cases: NCI-60 one-dose screen, 48 h (100 = growth as untreated, 0 = no growth, -100 = all killed)
Conditions in all cases: 10 µM unless noted
HCT-15 colon = tested on: HCT-15 colon
HT29 colon = tested on: HT29 colon
SNB-19 CNS = tested on: SNB-19 CNS
U251 CNS = tested on: U251 CNS
PC-3 prostate = tested on: PC-3 prostate
SK-MEL-5 melanoma = tested on: SK-MEL-5 melanoma
UACC-62 melanoma = tested on: UACC-62 melanoma
LOX IMVI melanoma = tested on: LOX IMVI melanoma
SK-MEL-28 melanoma = tested on: SK-MEL-28 melanoma

Compound | growth (HCT-15 colon) | growth (HT29 colon) | growth (SNB-19 CNS) | growth (U251 CNS) | growth (PC-3 prostate) | growth (SK-MEL-5 melanoma) | growth (UACC-62 melanoma) | growth (LOX IMVI melanoma) | growth (SK-MEL-28 melanoma)
O=C(C1CCCCC1)[C@@H]1[C@]2(C(=O)NC3CCCCC32)[C@@H]2CCCN2[C@@]12C(=O)NC1CCC(Cl)CC12 (stereo partly specified) | -83.4% [100 µM] (active) | -85.2% [100 µM] (active) | -92.5% [100 µM] (active) | -90.6% [100 µM] (active) | -87.9% [100 µM] (active) | -97.1% [100 µM] (active) | -95.4% [100 µM] (active) | -83.4% [100 µM] (active) | -83% [100 µM] (active)
C=C(C)[C@@H]1CC[C@]2(COC(C)=O)CC[C@]3(C)[C@H](CC[C@@H]4[C@@]5(C)CCCN(C(C)=O)C(C)(C)[C@@H]5CC[C@]43C)[C@@H]12 | 0.472% (active) | -7.38% (active) | 84.6% | 6.47% (active) | 65.6% | 84.6% | -2.48% (active) | -98% (active) | 96.6%
Cc1ccc(N2C(=O)CCC2=O)cc1 | 96.3% | 98.9% | 104% | 105% | 99.5% | 100% | 98% | 102% | 105%
Cc1ccc(NC(=O)Cn2c(Br)nc3c2c(=O)n(C)c(=O)n3C)cc1 | 45.8% | 55.2% | 50.7% | 4.05% (active) | 30.3% | 25.6% | 45.5% | -9.57% (active) | 52%
COc1ccc2nc(Cl)c(/C=C3\CC(c4ccccc4)=NN(c4ccccc4)C3=O)cc2c1 | 84.5% | 82.5% | 20.3% | 55.6% | 66.1% | 78.2% | 71.8% | 78.3% | 85.8%
C/C(=N\O)c1ccc(NC(=O)CSc2nnc(-c3cc(-c4ccc(S(N)(=O)=O)cc4)nc4ccccc34)n2-c2ccccc2)cc1 | 81% | 66.2% | 66.9% | 62.5% | 63.6% | 54% |  | 37.7% | 84.4%
Cc1nc2ccccc2c(/C=C/c2ccccc2)c1C(=O)/C=C/c1ccccc1 | 1.8% (active) | 6.72% (active) | 47.7% | -25.3% (active) | 35.1% | 45% |  | -64.1% (active) | 24.2%
CC(C)N1C(=O)/C(=c2\sc3n(c2=O)C2C(NN=3)N(C)C(=O)N2C)c2ccccc21 (stereo unspecified) | 37.8% | 31.3% | 61.9% | 48.2% | 55% | 48.8% | 33.4% | 56.6% | 64%
CCN1CCN(CC(=O)Nc2nc3ccc(NCc4ccc(F)cc4)cc3s2)CC1 | 67.3% | 77.4% | 99.2% | 81.9% | 78.9% | 90.8% | 87.4% | 78.6% | 102%
COC(=O)c1nc(-c2ccccc2)oc1S(=O)(=O)NCC(c1ccc(Cl)cc1)N1CCOCC1 (stereo unspecified) | 44.2% | 40% | 89.4% | 72.8% | 50% | 86.4% | 80.9% | 48.7% | 94.3%
COc1cccc(/C=C/C(=O)c2cc3c(N)c(C(=O)Nc4cccc5ccccc45)sc3nc2C)c1 | -23.1% (active) | -11.2% (active) | -18.8% (active) | -11.4% (active) | 27.7% | -19.7% (active) | -18.3% (active) | -66.8% (active) | 39.2%
CC(=O)O[C@H]1C[C@@H]2C(C)(C)C(=O)CC[C@@]2(C)c2ccc(C(C)C)cc21 | 105% | 111% | 102% | 97.7% | 100% | 103% | 101% | 105% | 121%
O=C(CCCCCNC(=O)c1cc(=O)c(O)co1)Nc1ccccc1 | 91.5% | 106% | 101% | 89.9% | 99.7% | 101% | 97.9% | 92.7% | 104%
COc1ccccc1C(=O)Nc1cccc(NC(=O)c2ccoc2C)c1 | 28.7% | 6.04% (active) | 30.4% | 21.9% | 30.5% | 20.5% | 29.7% | 37.3% | 60.1%
CCOC(=O)c1c(C)nc2c(c1N)/C(=C/c1ccc(OC)cc1)C(=O)N2Cc1ccccc1 | 41% | 34% | 77.7% | 50.7% | 58.4% | 61.8% | 48.8% | 55.6% | 78.5%
Cc1cccc(Oc2ccc(Nc3ncnc4ccc(NC(=O)CN5CCN(C)CC5)cc34)cc2Cl)c1 | 5.82% (active) | -30.1% (active) | 28.4% | 9.58% (active) | 33.1% | -76.7% (active) | -27.4% (active) | -94.2% (active) | -84.6% (active)
O=C(Oc1ccc(CCl)cc1)c1ccccc1 | -87.4% (active) | -58.4% (active) | -86.4% (active) | -86.3% (active) | -91.3% (active) | -99% (active) | -76.9% (active) | -85.1% (active) | -75.6% (active)
CN1CCN(Cc2ccc(NC(=O)c3cncc(C#Cc4cnc(N)c5ncccc45)c3)cc2C(F)(F)F)CC1 | -30.2% (active) | -50.2% (active) | 44.3% | -37.6% (active) | 13.6% | -91.9% (active) | 6.71% (active) | -83.6% (active) | -86.8% (active)
COc1cc(C2C(C(=O)OCc3ccccc3)=C(C)NC(C)=C2C(=O)OCc2ccccc2)cc(OC)c1OC | 23.4% | 12.3% | 42.5% | 31.3% | 9.87% (active) | 8.07% (active) | 30.2% | 29.9% | 41.1%
COC(=O)c1cc(Br)ccc1O | 101% | 103% | 108% | 102% | 94.5% | 95.2% | 102% | 94.7% | 107%
C=C1C(=O)O[C@H]2[C@H]1CC/C(COC(=O)/C=C\C(=O)NCc1ccc(Cn3c(=O)sn(CCCCC)c3=O)cc1)=C\CC[C@@]1(C)O[C@@H]21 | 38.8% | 41.3% | 94.8% | 84.4% | 81.9% | 106% | 70.1% | 62.6% | 91.1%
COc1ccc(-c2nn(-c3ccccc3)cc2/C=C/C(=O)NNC(=O)Nc2ccc(C)cc2)cc1 | 97.1% | 101% | 88.5% | 94.3% | 89.6% | 96.5% | 89.3% | 97.6% | 115%
CCOC(=O)C1=C(C)C(Cl)=N/C1=C\c1[nH]c(Cl)c(C)c1C(=O)OCC | 99.1% | 91.9% | 101% | 94.1% |  | 96.8% | 97.4% |  | 122%
Cn1cc(-c2nn3cc(-c4cccs4)nc3s2)c2cc(F)ccc21 | 23.5% | 7.69% (active) | 32.1% | 26% | 45.2% | 29.3% | 33.1% | 35.4% | 49.7%
Cc1nc2cc(O)c(O)cc2cc1Oc1ccc(NC(=O)Nc2ccc(Cl)c(Cl)c2)cc1 | 37.2% | 48% | 49% | 41.4% | 39.3% | -42.2% (active) | 84.5% | 0.463% (active) | 79.1%
O=C(NNc1cnccn1)c1nc2cc(F)ccc2n2cccc12 | 25.7% | 27.9% | 26.2% | 14% | 29.4% | -48.2% (active) | -21.1% (active) | -53.5% (active) | 21%
CCN(CC)CCN1C(=O)c2c(c(C)c3c(oc4ccc(O)cc43)c2C)C1=O | 10.5% | 67.9% | 24.7% | -23.8% (active) | 49.7% | 77.2% | 56.6% |  | 72.2%
COc1ccc(C[n+]2c3ccccc3n3c4ccc(N)cc4ccc32)c(OC)c1OC | 101% | 39.2% | 15.5% | 8.81% (active) | 43.3% | 42.6% | 60.1% |  | 64.5%
